Molecules are shown by their SMILES. Where “and” joins values, the source holds several entries; their conditions need not be identical. Equal entries are not always repeated. This is part of a sample that, as a whole, favours compounds with a hit. Of some 83,000 tested, about 20% had one in any assay.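 Step 1: grow cells in 96-well plates. Step 2: add test compound at a single concentration. Step 3: incubate 48 h. Step 4: record percent growth.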 Calls of active or inactive are those of the source. How the source made its calls: active means growth percent below 10; inactive means the rest.

One test relates to A498 renal. As to the kind of experiment: NCI-60 one-dose screen, 48 h (100 = growth as untreated, 0 = no growth, -100 = all killed). To be noted: 10 µM unless noted.
For the molecule `CC1=C[C@H]2c3c(c(O)c(O)c4oc5cc(O)cc(O)c5c(=O)c34)[C@H](c3cc(O)c(O)c4oc5cc(O)cc(O)c5c(=O)c34)[C@H]2C(C)(C)C1`, the growth was -4.52% (active) and -73.5% (active).

`COc1ccc(/C(C#N)=C/c2ccccn2)cc1`: the growth is 93.2% (inactive) and 122% (inactive).

Regarding `CC(=O)Oc1cc(C(=O)O)cc(OC(C)=O)c1OC(C)=O`, the growth was 73.8% (inactive).

With `COc1ccc(Cn2c(NCCN=C(N)N)nc(=O)n(Cc3ccc(F)cc3)c2=O)cc1`, the growth is 92.1% (inactive) and 97.1% (inactive).

A further test relates to CCRF-CEM leukemia. Described as above. The note with it: 10 µM unless noted.
On to `CC1CCCC(=O)O1` (stereo unspecified), for which the growth is 111% (inactive).

Consider `Cc1ccc(S(=O)(=O)NCN2C(=O)c3ccccc3C2=O)cc1`, for which the growth was 91% (inactive).

Consider `O=C(N/N=C/c1cccc2ccccc12)C1CC1`, for which the growth was 88.3% (inactive).

As for `CN(C)CCCNC1=C(Cl)C(=O)c2ccccc2C1=O`, the growth is 80% (inactive) and 81.3% (inactive).

`COc1ccc2nc(Cl)cc(C)c2c1`: the growth was 100% (inactive) and 88.9% (inactive).

As to `CN(C)c1ccc(C(=C2C=CC(=[N+](C)C)C=C2)c2ccccc2Cl)cc1`, the growth is -35.3% (active) and 5.73% (active).

Consider `OCc1ccccn1`, for which the growth is 103% (inactive).

`CC(=O)Nc1cccc2c1CCCC2`: the growth is 82.6% (inactive) and 100% (inactive).

Take `CCN1CCN(CCNc2nccc(-c3c(-c4cccc(O)c4)nc4sccn34)n2)S1(=O)=O`: the growth was 67.4% (inactive) and 62.1% (inactive).

As to `NC(=O)c1ccccc1OCC(O)CO` (stereo unspecified), the growth is 93.6% (inactive).

For the molecule `Nc1ccccc1Nc1ccccc1`, the growth was 31.8% (inactive) and 25.3% (inactive).

Consider `N/C(=N\N=C\c1ccc2c(c1)OCO2)N/N=C\c1ccc2c(c1)OCO2`, for which the growth is 50.6% (inactive) and 45.3% (inactive).

For the molecule `Oc1ccc(/C=C/c2ccccc2)cc1`, the growth was 33.5% (inactive) and 33.3% (inactive).

Take `COc1ccc2ccccc2c1/C=N/N1CCCCC1`: the growth is 96.7% (inactive).

Take `O=C(Nc1cccc(-n2ccc3c(NC(=O)c4ccccc4)nccc32)c1)c1ccc(Cl)c(C(F)(F)F)c1`: the growth is -25.3% (active) and 40.3% (inactive).

Turning to `CCOc1ccc(Nc2c3ccccc3nc3ccccc23)cc1`, the growth was 99.8% (inactive) and 12.4% (inactive) and 4.91% (active).

For the molecule `CCOc1ccc2cc(-c3nn(CC4CCN(C)CC4)c4ncnc(N)c34)ccc2c1`, the growth was 90.7% (inactive) and 3.75% (active).

On to `C[N+](C)(C)CN1C(=O)c2ccccc2C1=O`, for which the growth was 101% (inactive).

As for `S=C(S)N1CCCC1`, the growth is 65.5% (inactive) and 70.7% (inactive).

For the molecule `O=C1C2=C(C(=O)c3ccccc31)C(O)(S(=O)(=O)O)C(O)(S(=O)(=O)O)C1N=CC=CC21` (stereo unspecified), the growth was 25.1% (inactive) and 41.9% (inactive).

For the molecule `Cc1cc(O)c2c(c1)C(=O)c1cc(O)cc(O)c1C2=O`, the growth was 82.5% (inactive) and 80% (inactive).

`CCN(CC)CCC(CNc1ccnc2cc(Cl)ccc12)c1ccc(OC)cc1` (stereo unspecified): the growth was 63.4% (inactive) and 45.8% (inactive).

Turning to `O=[N+]([O-])c1ccc2nc3c4ccccc4c4ccccc4c3nc2c1`, the growth was 63.1% (inactive).

Take `COc1cc2nc(N3CCC[C@@H](NC(=O)C4COc5ccccc5O4)C3)nc(N)c2cc1OC` (stereo partly specified): the growth was 96.2% (inactive) and 103% (inactive).

Turning to `NC(=S)NN=C1CCC(C2CCCCC2)CC1` (stereo unspecified), the growth is 81.1% (inactive) and 92% (inactive).

For `CCOC(=O)c1sc(N)nc1-c1ccccc1`, the growth is 97.7% (inactive).

Consider `Cc1ccc2nc3c(nc2c1)-c1cccc2cccc-3c12`, for which the growth is 85.7% (inactive).

On to `CC(C)N=c1cc2n(-c3ccc(Cl)cc3)c3ccccc3nc-2cc1Nc1ccc(Cl)cc1`, for which the growth was 15% (inactive) and 28.5% (inactive) and 1.85% (active).

`CCN(CC)CCCC(C)Nc1ccnc2cc(Oc3ccccc3)ccc12` (stereo unspecified): the growth is 65.5% (inactive) and 56% (inactive).

Take `CN1C(=O)C(N=Nc2ccc([N+](=O)[O-])cc2)SC1=S` (stereo unspecified): the growth is 54.5% (inactive) and 40.8% (inactive).

`COc1ccccc1NC(=O)OCC#CCOC(=O)Nc1ccccc1OC`: the growth is 83.1% (inactive) and 91.5% (inactive).

For `O[C@H](c1cc(C(F)(F)F)nc2c(C(F)(F)F)cccc12)[C@@H]1CCCCN1`, the growth is 76.5% (inactive) and 71.6% (inactive).

For `N#C/C(=C1C=C/C(=N/O)C(Br)=C/1)c1ccccc1`, the growth was 4.04% (active).

For `CC1=C[C@H]2c3c(c(O)c(O)c4oc5cc(O)cc(O)c5c(=O)c34)[C@H](c3cc(O)c(O)c4oc5cc(O)cc(O)c5c(=O)c34)[C@H]2C(C)(C)C1`, the growth was 6.01% (active) and -9.45% (active).

Take `COc1ccc(/C(C#N)=C/c2ccccn2)cc1`: the growth is 93% (inactive) and 102% (inactive).

`CC(=O)Oc1cc(C(=O)O)cc(OC(C)=O)c1OC(C)=O`: the growth was 101% (inactive) and 104% (inactive).

In the case of `COc1ccc(Cn2c(NCCN=C(N)N)nc(=O)n(Cc3ccc(F)cc3)c2=O)cc1`, the growth was 93.1% (inactive) and 87.4% (inactive).

(Values after PubChem BioAssay (NCI).)
